Cardio protect – modulators protecting cardiomyocytes from myocardial damage | H9c2 cardiomyocytes, H2O2 injury protection, ATPLite, 2 h | protection from H2O2 cell death, % at 20 µM | 360,000 tested, 0.63% active;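 active means compounds giving at least 50% protection of heart cells from peroxide-induced death in the single-dose screen, raw or plate-pattern-corrected value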
FAS-TE inh – inhibitors of human fatty acid synthase thioesterase domain. P49327. 360,000 tested, 0.67% active. inhibition, % at 15 µM. recombinant FAS-TE, OMFH fluorogenic substrate, fluorescence endpoint. AID 602261;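 active means compounds whose normalised, plate-corrected inhibition of enzyme fluorescence in the single-dose primary screen is 50% or more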
MPTP inh – blocks calcium-induced mitochondrial swelling; isolated mouse mitochondria, Ca2+ swelling absorbance, 30 min; inhibition, % at 10 µM; 360,000 tested, 1.4% active;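 active means inhibition of 50% or more, scaled per plate between neutral and stimulator controls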
SUMO Mot1 rescue – SUMOylation pathway inhibition by Mot1-301 growth rescue | S. cerevisiae Mot1-301 growth rescue, ATP luminescence, 38.5C; percent above DMSO median, 100 means doubled | growth rescue, % at 18.8 µM | 320,000 tested, 1% active | AID 2716;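 active means every valid replicate shows activation above 250% relative to neutral control wells; inactive means the rest, any valid replicate at or below 250%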
CR mimetic SO – lowers age-related superoxide in aged yeast cells; superoxide response (% of plate mean), % at 10 µM; S. cerevisiae aged cells, superoxide DHE fluorescence; stronger effect = lower value; 330,000 tested, 0.18% active;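 active means superoxide response under a set limit, about three screen SD below normal, cut at about 65% in these data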;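 further: yeast aged for seven days with compound at 30 °C before DHE staining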
aDG glyco act – alpha-DG glycosylation activation; Pro5-aDG cells, alpha-DG glycosylation AlphaScreen (IIH6); 0% Pro5, 100% B10-LARGE cell signal; activation, % at 10 µM; 360,000 tested, 0.22% active; AID 624168;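 active means activation of at least 8% versus controls, or a plate z-score of at least 8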;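 further: Pro5 are CHO cells carrying HIG-tagged alpha-DG that lacks glycosylation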
Rh123 counter – Rhodamine 123 counter-screen of mitochondrial pore hits; shares compounds with MPTP inh; isolated mitochondria, membrane potential, Rhodamine 123 fluorescence; inhibition, % at 10 µM; 5,000 tested, 78% active; AID 624504; in the data active means inhibition above about 22%
MPTP abs DR – dose response confirmation of mitochondrial permeability transition pore inhibitors; shares compounds with MPTP inh; isolated mitochondria swelling, absorbance; IC50, µM; 780 tested, 58% active; AID 651561; in the data active means IC50 below about 20 µM
MPTP counter DR – counter-screen for mitochondrial permeability transition pore inhibitors, dose response | shares compounds with MPTP inh | IC50, µM | 780 tested, 49% active | AID 651564 | isolated mitochondria counterscreen, fluorescence read-out; in the data active means IC50 below about 80 µM
Hits are given with their value; - = inactive; . = no result given. Shown are actives, neighbours in structure and some others; about 3.8% of the full set was active somewhere.

SMILES	Cardio protect	FAS-TE inh	MPTP inh	SUMO Mot1 rescue	CR mimetic SO	aDG glyco act	Rh123 counter	others
CC(C)Oc1ccc(S(=O)(=O)N2CCCCC2)cc1NC(=O)CN1CCCC1c1cccs1 (stereo not given)	-	-	-	-	-	-	.
COc1ccc2cc3c(N)nn(C(=O)c4ccc(F)cc4)c3nc2c1	-	-	-	-	-	-	.
CN1CCC(NC(=O)Nc2ccc(Br)cc2)CC1	-	-	67.2	-	-	-	82.6
COc1cc(/C=N/NS(=O)(=O)c2ccc(Br)cc2)ccc1O	-	-	-	-	-	-	.
COc1ccc(Nc2nc3ccccc3nc2NS(=O)(=O)c2cccs2)cc1	-	-	61.0	-	-	-	63.7
Cc1cc(-c2ccc(C)c(S(=O)(=O)NCCc3ccc(S(N)(=O)=O)cc3)c2)on1	-	-	-	-	-	-	.
CCOC(=O)COc1ccc(S(=O)(=O)NCc2ccncc2)cc1	-	-	88	-	-	-	86
COc1ccccc1C(=O)NC(=O)COC(=O)c1cccc(NC(C)=O)c1	-	-	-	-	-	-	.
Cc1cccc(OC(=O)NCCOC(=O)N(O)c2ccc(Cl)cc2)c1	-	-	91	-	-	-	81
CCOc1ccc(NC(=S)c2ccncc2)cc1	-	-	55.9	-	-	-	-	MPTP abs DR=18.9;MPTP counter DR=31.4
Cc1cc(/C=C2/SC(=S)N(c3ccc([N+](=O)[O-])cc3)C2=O)c(C)n1-c1cccnc1	-	-	95	-	-	-	95
CCCCc1ccccc1NC(=S)NC1CCCC1	-	-	-	-	-	-	.
COc1ccc(N(CC(=O)Nc2ccc(F)c(Cl)c2)S(=O)(=O)c2c(C)noc2C)cc1	-	-	68.8	-	-	-	77.7
CCOc1ccc(C(=O)Nc2ccc(N3CCN(C)CC3)cc2)cc1Br	-	-	60.0	-	-	-	-	MPTP abs DR=18.5;MPTP counter DR=-
O=C(COc1ccccc1[N+](=O)[O-])NCC1(N2CCOCC2)CCCCC1	-	-	-	-	-	-	.
CC1(C)CC(=O)C=C(c2ccc(COC(=O)c3ccc(-c4ccccc4)cc3)cc2)C1=O	-	-	-	.	.	-	.
COc1ccc(CNC(=O)c2c(O)c3cccc4c3n(c2=O)CCC4)cc1	-	-	81.4	-	.	-	-
COc1ccc(OC)c(C2(O)CSC(=Nc3cccnc3)N2Cc2ccco2)c1 (stereo not given)	-	-	-	-	-	-	.
Cc1ccc(NC(=O)COc2cccc(/C=C3\SC(=S)N(CCC(=O)O)C3=O)c2)cc1Cl	-	-	51	-	-	-	26
COC(=O)c1cc(S(=O)(=O)NCCc2ccc(SC)cc2)c[nH]1	-	-	-	-	-	-	.
CCN(CC)C(=O)Cn1cc(C(=O)C(=O)NCc2cccnc2)c2ccccc21	-	-	-	-	-	-	.
CC1(O)CC(c2ccc(Cl)cc2)=NN1C(=O)c1ccc(Cl)cc1 (stereo not given)	-	-	68	-	-	-	88
Cc1cc(-c2cc(C)c(N)cc2C)c(C)cc1N	-	-	-	.	.	-	.
O=c1oc(-c2cccnc2)nc2ccccc12	-	-	-	-	-	-	.
Fc1ccc(NC(=S)Nc2ccccc2OC(F)F)cc1Cl	-	-	99.7	-	-	-	75.8
SMILES	Cardio protect	FAS-TE inh	MPTP inh	SUMO Mot1 rescue	CR mimetic SO	aDG glyco act	Rh123 counter	others
Cc1cc(/C=C2/SC(=S)N(c3cccc(Cl)c3)C2=O)c(C)n1-c1cccnc1	-	-	63	-	-	-	78
CCOc1cccc(C(=O)Nc2ccc(S(=O)(=O)Nc3cc(C)on3)cc2)c1	-	-	-	-	-	-	.
COC(=O)C(Cc1csc2ccc(Cl)cc12)NC(=O)c1ccc(Cl)cc1 (stereo not given)	-	-	-	-	-	-	.
Cc1ccc(S(=O)(=O)N2[C@@H](c3ccc(C(C)(C)C)cc3)C(C(=O)O)=CC[C@H]2c2cccc(Cl)c2)cc1	-	-	-	-	-	-	.
COc1ccccc1N1CCN(c2ccc3c(c2)S(=O)(=O)c2cccc(C(=O)NCC4CC4)c2C3=O)CC1	-	-	-	.	.	-	.
Fc1ccc(NC(=S)Nc2ccccc2N2CCOCC2)cc1Cl	-	-	100.2	.	-	-	97.7
Nc1nc(-c2ccccn2)nc(N)c1Cc1ccccc1F	-	-	-	-	-	-	.
Cc1cccc(C)c1OCc1cc(C(=O)NC2CCC2)no1	-	-	-	-	-	-	.
CCOc1ccc(S(=O)(=O)N(C)CC(=O)NCc2ccco2)cc1	-	-	-	-	-	-	.
CC(=O)N1N=C(c2cccc(Cl)c2)OC1c1cccc([N+](=O)[O-])c1 (stereo not given)	-	-	-	-	-	-	.
CC(=O)OC[C@@H]1CN(Cc2ccccc2)C[C@H](n2cnc3c(N4CCN(c5ccccc5)CC4)ncnc32)O1	-	-	-	.	.	-	.
Cc1ccc(Nc2ccc([N+](=O)[O-])cn2)cc1Cl	-	-	75	-	-	-	69
Cc1ccc(Cl)cc1-c1cc(C(=O)NCc2cc(C(F)(F)F)cc(C(F)(F)F)c2)[nH]n1	-	-	95.7	.	.	-	82.7
CC(C)n1ncc2c(C(=O)Nc3cccc(C#N)c3)cc(C3CC3)nc21	-	-	73.1	-	-	-	85.4
COc1ccc(-n2ncc3c2CC(C)(C)CC3NC(=O)Cc2nonc2C)cc1 (stereo not given)	-	-	-	-	-	-	.
CC(C)(C)c1ccc(-c2cn(-c3ccc(Br)cc3)c3[n+]2CCCS3)cc1	-	-	53	.	.	-	99
Cc1nc2ccc(NS(=O)(=O)c3ccc4c(c3)OCCO4)cc2s1	-	-	96	-	-	-	97
Cc1ccc(NC(=O)c2ccc(OC(F)(F)F)cc2)cc1S(=O)(=O)N(C)C	-	-	77.6	-	-	-	86.3
O=C(CNC(=O)c1cccc(Br)c1)N/N=C/c1cc(Br)cc(Br)c1O	58.9	-	66.2	-	-	-	-
Cc1ccc(NC(=O)C2CCN(S(=O)(=O)c3ccc4c(c3)NC(=O)C(C)S4)CC2)cc1Cl (stereo not given)	-	-	96	-	-	-	97
O=C1NC[C@H](CCCCN2C[C@H](Cc3ccc(O)cc3)N(CC3CCCCC3)C(=O)C2=O)N(CCc2ccc(O)cc2)C1=O	.	-	-	.	.	-	.
COc1ccc(N2CCN(C3CCCN(Cc4ccc(F)cc4Cl)C3)CC2)cc1 (stereo not given)	-	-	-	-	-	-	.
C[C@@H]1CN([C@H](C)CO)C(=O)c2cc(NC(=O)Nc3ccc(C(F)(F)F)cc3)ccc2O[C@H]1CN(C)Cc1ccc(Cl)c(Cl)c1	-	-	-	.	-	-	.

Assay outcomes as filed in PubChem.
